Source: PubChem BioAssay (National Center for Advancing Translational Sciences (NCATS))
HPGD inh – blocks human HPGD enzyme activity; purified HPGD, NADH fluorescence kinetic, PGE2 substrate; AID 894; 150,000 compounds, 4.3% hits; Potency, µM, for inactives: at the highest dose activity change, negative = inhibition, hits mostly inhibitors; P15428; active = well fitted inhibition curve with a large enough effect, not every such curve was filed as active; inconclusive = small, poorly fitted or top-dose-only effect, or another doubt; inactive = no such curve, though single readings can be large or run the other way; note: potency is the fitted concentration of half-maximal effect
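20 nM HPGD preincubated 15 min at room temperature with compound in 50 mM Tris-HCl pH 8, 0.01% Tween 20. Started with 1 mM NAD+ and 30 uM prostaglandin E2; NADH fluorescence (360/450 nm) read 5 times over 30-s intervals, last minus first.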
PNC assembly inh – blocks assembly of the perinucleolar compartment. activity change (PNC), negative = inhibition, % at 10 µM. AID 2417. 140,000 compounds, 3.1% hits. PC3M PTB-GFP, PNC prevalence imaging, 16 h; hits give low values;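 active = readout at or below -70, meaning at least 70% loss of cells showing the perinucleolar compartment, a nuclear body marking cancer cells; inconclusive = readout between -30 and a set limit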;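 note: plate controls were DMSO wells for no effect and camptothecin positive control wells for full effect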
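Read-out is percentage of cells bearing a perinucleolar compartment, from automated 20x imaging of fixed, Hoechst-stained PC3M PTB-GFP cells. Cells were seeded 4 h, then exposed 16 h to compound (23 nl of library stock) in duplicate plates.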
15-hLO-2 inh – 15-hLO-2 (ALOX15B) enzyme inhibition | purified 15hLO-2, xylenol orange hydroperoxide absorbance | AID 881 | 110,000 compounds, 0.56% hits | Potency, µM (series often up to 57.1 µM), inactives show at the highest dose activity change, negative = inhibition, usual class: inhibitors; note: potency is the fitted concentration of half-maximal effect; nearly all actives have a fitted effect of over 60% in size
Target sequence (O15296 whole entry, looked up): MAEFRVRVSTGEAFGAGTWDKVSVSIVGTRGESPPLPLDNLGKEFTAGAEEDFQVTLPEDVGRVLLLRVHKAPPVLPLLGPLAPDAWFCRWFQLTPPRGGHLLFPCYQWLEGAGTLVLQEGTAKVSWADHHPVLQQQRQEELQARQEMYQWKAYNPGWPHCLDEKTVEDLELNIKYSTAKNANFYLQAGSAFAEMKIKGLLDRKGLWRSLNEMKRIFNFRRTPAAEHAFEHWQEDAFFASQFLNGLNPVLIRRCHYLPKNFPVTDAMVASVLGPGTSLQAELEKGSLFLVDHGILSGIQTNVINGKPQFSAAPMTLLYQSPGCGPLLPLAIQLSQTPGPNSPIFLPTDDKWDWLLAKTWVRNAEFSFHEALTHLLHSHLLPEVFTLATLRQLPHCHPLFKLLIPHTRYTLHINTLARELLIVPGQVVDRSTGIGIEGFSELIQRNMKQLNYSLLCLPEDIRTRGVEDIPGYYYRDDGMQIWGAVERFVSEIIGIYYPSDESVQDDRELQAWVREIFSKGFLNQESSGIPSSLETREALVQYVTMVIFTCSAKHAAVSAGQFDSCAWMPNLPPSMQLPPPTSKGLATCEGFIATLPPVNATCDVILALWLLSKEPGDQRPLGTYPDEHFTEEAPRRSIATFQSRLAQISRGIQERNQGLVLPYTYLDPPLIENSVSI
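Purified human 15hLO-2 (50 nM) preincubated 15 min with compound, then 45 uM arachidonic acid for 90 min at RT in 25 mM Hepes pH 7.5, 0.01% Triton X-100. Hydroperoxide detected by Fe-xylenol orange; 573/405 nm absorbance ratio.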
IMPase inh – IMPase inhibition in cells. 120,000 tested, under 10 active. CHO-M1 cells, IP1 accumulation, HTRF TR-FRET ratio. P97697. inhibition (IP1 accumulation), % at 46.1 µM; active = well fitted curve in the direction sought with a large enough effect in the signal ratio, not every such curve was filed as active; inconclusive = small, poorly fitted or top-dose-only effect, or a change in a side signal; inactive = no such curve, though single readings can be large or run the other way; the % refers to the signal ratio;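 note: cells stimulated with carbachol in lithium chloride buffer; plate controls were DMSO basal wells for no effect and reference inhibitor wells for full effect; higher means more IMPase inhibition seen as more IP1 and lower FRET ratio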
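Carbachol-driven Gq signalling in CHO-M1 cells (2000/well) generates IP1. Compounds that block IMPase raise IP1 and so reduce the FRET signal from Eu-anti-IP1 and d2-IP1 after a 10 min room-temperature lysis.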
12-hLO inh – blocks human 12-lipoxygenase activity | 150,000 compounds, 0.12% hits | P18054 | purified 12-hLO, xylenol orange hydroperoxide absorbance | Potency, µM (titrated, usually from 57.1 µM), for inactives: at the highest dose activity change, negative = inhibition, usual class: inhibitors; note: potency is the fitted concentration of half-maximal effect; nearly all actives have a fitted effect of over 55% in size
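Xylenol orange chromogenic assay: hydroperoxide from 12hLO oxidises Fe(II), giving red-shifted Fe(III)-XO absorbance. Conditions: 150 nM enzyme, 40 uM arachidonic acid, 25 mM Hepes pH 7.0, 0.01% Triton X-100, 30 min, room temperature.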
IMPase Li cell – IMPase inhibition in cells with lithium potentiation; CHO-M1 cells, IP1 TR-FRET (IP-One), carbachol + lithium; Potency, µM (top dose mostly 59.4 µM), for inactives: at the highest dose activity, negative = IMPase inhibition, actives largely listed as inhibitors; 210,000 compounds, 0.35% hits; AID 1457;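 note: IP1 builds up when IMPase is blocked and the TR-FRET signal falls; potency is the fitted concentration of half-maximal effect; plate controls were basal vehicle for no effect and high inhibitor control for full effect; nearly all actives have a fitted effect of over 50% in size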
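Test compounds were applied to CHO-M1 cells previously cultured for 16–30 h at 2000 per well. A small lithium amount accompanied them; after 30 min at 37C, IP1 was quantified by TR-FRET.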
* hit, by the source's call; ? = inconclusive; / = no result shown; [ ] = another dose, or the depositor's remark. This is a sample that favours compounds with a hit; in the whole collection about 5.4% have one here. Unless noted, calls come from the whole dose curve; as a rule, active = well fitted curve in the direction sought with a large enough effect; inconclusive = small, poorly fitted or top-dose-only effect, or another doubt; inactive = no such curve, though single readings can be large; an effect the other way counts as inactive or inconclusive. Unless noted, % is set by controls: 0 for no effect and ±100 for the full control effect.

SMILES	HPGD inh	PNC assembly inh	15-hLO-2 inh	IMPase inh	12-hLO inh	IMPase Li cell
c1ccc(Cc2nnc3sc(C4COc5ccccc5O4)nn23)cc1 (centres undefined)	14µM*	?	/	2	-5%	18%
O=c1[nH]n(-c2ccc(Cl)cc2)c2ncccc12	11µM*	3	-13%	2	-3%	-3%[38.3 µM]
COc1ccccc1CCn1c(=O)c(-c2cccc(Cl)c2)nc2cncnc21	/	/	-1%	/	/	18%
COc1ccc(/C=N/NC(=S)Nc2ccccc2[N+](=O)[O-])cc1O	-10%	-117*	/	/	-22%	9%
Cn1cccc1CC(=O)NNC(=S)Nc1ccccc1Cl	11µM*	65	/	/	-6%	1%
COC(=O)C/C=C/[C@@H](C)[C@H](NC(=O)OCC(Cl)(Cl)Cl)c1cccc(OC)c1	-4%	/	/	/	/	-4%
S=C(NC1CCCCC1)N1CCC([C@H]2C=NC=N2)CC1	1%	/	5%[25.6 µM]	-1[20.6 µM]	-3%[25.6 µM]	11%
O=C(NC(=S)Nc1ccc(O)cc1)c1ccccc1Cl	/	/	/	/	/	12%
CCOC(=O)Nc1nc(-c2ccccc2)c(C(=O)c2ccccc2)s1	-19%	-83*	5%	-7	-2%	?
Cn1c(=O)c([N+](=O)[O-])c(NCCc2ccccc2)c2ccccc21	16µM*	?	/	-3	-5%	2%
Cc1ccc(S(=O)(=O)N2CCN(Cc3ccc4c(c3)OCO4)CC2)cc1	/	/	/	-3	/	/
O=C(CCCn1c(=O)[nH]c2ccccc2c1=O)Nc1ccc(F)cc1	/	/	/	/	/	-9%
Cc1ccc(NC(=O)c2ccc(CSc3nnc(C)s3)cc2)cc1	-14%	-100*	-2%	-1	5%	-2%[38.3 µM]
Oc1ccc2ccccc2c1/C=C\c1ccc2c(Br)cc(Br)c(O)c2n1	-13%	/	27%[11.4 µM]	/	-7%[11.4 µM]	2%
CCNc1ncc2ncc(=O)n(C)c2n1	?	/	2%	/	-2%	-17%
O=C(CSCc1ccc(Cl)cc1)Nc1ccccc1O	/	/	/	/	/	10%
CCN(CC)S(=O)(=O)c1ccc(C2=NOC3(C2)N(C)c2ccccc2C3(C)C)cc1 (centres undefined)	-17%	-106*	/	/	2%	7%
CCCCCCCCSc1nnc2[nH]c(=O)cc(N)n12	/	/	/	/	/	-7%
Cc1ccc(C2CN=NC23CCc2ccccc2C3=O)cc1 (centres undefined)	32µM*	16	-7%	-6	4%	44%[38.3 µM]
Cc1cc(C)c(C)c(S(=O)(=O)NCCC(=O)O)c1C	-1%	/	/	/	-3%	/
C=CCn1c(SCC(=O)c2cccs2)nnc1-c1cccc(OC)c1	20µM*	13	1%	16	-15%	9%[38.3 µM]
O=C(NC(=S)NNS(=O)(=O)c1ccccc1)c1ccccc1[N+](=O)[O-]	20µM*	13	/	/	-4%	-3%
Cc1ccc(S(=O)(=O)NC(=O)Nn2c(C)nnc2C)cc1	-8%	-80*	1%	3	1%	20%[38.3 µM]
O=c1cnn([C@@H]2O[C@H](CO)[C@@H](O)[C@H]2O)c(=O)[nH]1	1%	-111*	/	/	-6%	-8%
NC(=O)c1ncn(C2OC(CO)C(O)C2O)n1 (centres undefined)	-13%	/	14%	/	2%	-7%
SMILES	HPGD inh	PNC assembly inh	15-hLO-2 inh	IMPase inh	12-hLO inh	IMPase Li cell
COc1cc(OC)c(C2CC(=O)N3CN(c4ccccc4C)CSC3=C2C#N)cc1OC (centres undefined)	8.9µM*	-18	?	6	-11%	-1%
CCOc1cc(C(=S)N2CCOCC2)ccc1OS(=O)(=O)c1ccc(NC(C)=O)cc1	-20%	27	-7%	8	-2%	5%[38.3 µM]
c1ccc(-c2n[nH]c3c2oc2ccccc23)cc1	-23%	/	23%[0.0915 µM]	/	-1%[0.00818 µM]	24%
COC(=O)COc1cccc(NC(=O)c2cccs2)c1	-15%	-118*	4%	-17	-2%	-8%[38.3 µM]
O=C(O)c1ccccc1C(=O)Nc1cc2c(cc1Br)-c1ccccc1C2=O	-13%	/	-7%[11.4 µM]	/	-1%[11.4 µM]	6%
O=C(CCS(=O)(=O)c1ccccc1)Nc1ccc(-c2nc3ccccc3s2)c(O)c1	-8%	-28	/	/	2%	11µM*
CCOC(=O)c1cnc2c(-c3ccc(Cl)cc3)cnn2c1C	/	/	/	/	/	-1%
c1ccc(Nc2nc(N3CCNCC3)nc(N3CCOCC3)n2)cc1	-3%	-100*	/	?	3%	3%
O=C(Nc1nnc(-c2ccccc2SCc2ccccc2)s1)Nc1ccccc1F	-20%	?	?	?	2%	-2%[38.3 µM]
O=C(NCc1ccco1)c1ccc2c(c1)C(=O)c1ccccc1-2	16µM*	?	-22%	-4	-14%	-1%[38.3 µM]
c1ccc(Cc2nn3c(C4COc5ccccc5O4)nnc3s2)cc1 (centres undefined)	8.9µM*	?	-14%	1	1%	10%
COc1cccc(NC(=O)CSc2nnc(-c3ccoc3C)n2-c2ccccc2)c1	-2%	-87*	4%	10	-6%	6%[38.3 µM]
COc1cc(C)c(CC/C(C)=C/C=C/C(C)=O)c(C)c1C	-18%	/	/	/	/	26%
COc1ccc(NC(=O)CN(c2ccccc2OC)S(C)(=O)=O)c(OC)c1	/	/	/	4	/	/
COC(=O)c1nc2n(n1)C(c1cccc(Cl)c1)C1=C(CCCC1=O)N2 (centres undefined)	16µM*	9	7%	9	-2%	2%[38.3 µM]
c1ccc(CO[C@H]2NCCN2Cc2ccccc2)cc1	-8%	/	0%[11.4 µM]	/	1%[11.4 µM]	8%
CCc1nnc2c3ccccc3nc(Nc3ccc(F)cc3C)n12	/	/	/	5	/	/
Cc1ccc(C(c2c(O)nc3n(c2=O)CCS3)c2c(O)nc3n(c2=O)CCS3)cc1	-16%	-81*	/	/	-8%	-5%
CCCCS(=N)(=O)CC[C@H](N)C(=O)O (some centres undefined)	6%	/	/	/	/	12%
CCn1ccc2cc(OC)ccc2c1=S	-15%	17	-22%	?	-11%	11µM*
CCc1ccc(NC(=O)COC(=O)CN2C(=O)COc3ccccc32)cc1	-11%	26	8%	-1	-2%	16%[38.3 µM]
CCc1ccc(Nc2nnc(-n3nc(C)cc3C)c3ccccc23)cc1	/	/	/	-7	/	/
CO[C@H]1C=CO[C@@]2(C)Oc3c(C)c(O)c4c(O)c(c(C=NN5CCN(C)CC5)c(O)c4c3C2=O)NC(=O)C(C)=CC=C[C@H](C)[C@H](O)[C@@H](C)[C@@H](O)[C@@H](C)[C@H](OC(C)=O)[C@@H]1C	25µM*	-115*	/	/	-27%	40%
CCc1ccc(C(=O)/C=C/Nc2ccc(S(=O)(=O)Nc3onc(C)c3C)cc2)cc1	20µM*	6	/	/	-5%	9%
COCCn1c(=O)c(-c2ccc(OC)cc2)nc2cnc(N3CCN(C)CC3)nc21	/	/	-4%	/	/	25%
Clc1ccccc1-c1nnn(Cc2ccc(-c3nn[nH]n3)cc2)n1	13µM*	17	-6%	4	-4%	16%[38.3 µM]
CCOC(=O)N1CCc2c(sc3c2C(=O)NC(c2ccc(N(C)C)cc2)N3)C1 (centres undefined)	/	/	/	7	/	/
